In PubChem BioAssay AID2058 (Sanford-Burnham Center for Chemical Genomics, 2009) one finds inhibition data, which are given here for 26 compounds.

Each structure is given as a SMILES string. The campaign covered roughly 290,000 compounds. About 150 (0.052%) were called active.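 The calls were made as follows: active = inhibition of at least 50% with at least 30 cells and total cytoplasm GFP at most 10,000,000; inconclusive = under 30 cells or total GFP of 10,000,000 plus; inactive = the rest.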 For the sample, actives were picked, then their nearest neighbours and some compounds at random. Results with a measured potency or affinity are listed apart.

The assay deals with G-protein coupled receptor 35 (Homo sapiens) (UniProt Q9HC97). In words: inhibition of zaprinast-stimulated GPR35 beta-arrestin translocation – imaging, U2OS, beta-arrestin-GFP, zaprinast agonist, primary screen (AID 2058). The settings on record: zaprinast antagonism, at 10 µM, stronger effect = higher value.
Sequence of G-protein coupled receptor 35 (Homo sapiens) (Q9HC97 whole entry, looked up): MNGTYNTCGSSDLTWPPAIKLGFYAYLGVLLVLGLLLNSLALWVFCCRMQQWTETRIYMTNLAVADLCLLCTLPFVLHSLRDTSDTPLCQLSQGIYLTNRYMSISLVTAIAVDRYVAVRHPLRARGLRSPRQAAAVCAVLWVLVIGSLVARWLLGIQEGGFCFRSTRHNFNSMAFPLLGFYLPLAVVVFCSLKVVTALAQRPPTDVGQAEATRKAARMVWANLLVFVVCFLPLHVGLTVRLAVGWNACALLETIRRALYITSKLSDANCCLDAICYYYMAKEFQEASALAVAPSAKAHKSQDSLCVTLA
As to `COc1ccc(C2=NOC(C(=O)Nc3cccc(O)c3)C2)cc1` (stereo unspecified), the inhibition was -13.8% (inactive). On to `C[N+]1=C(/C=C/Nc2ccccc2Cl)C(C)(C)c2ccccc21`, for which the inhibition was 6.8% (inactive). Turning to `CCc1nnc(NS(=O)(=O)c2ccc(NC(=S)NC(=O)/C=C/c3ccc(F)cc3)cc2)s1`, the inhibition is 11.3% (inactive). Take `CCN(CC)c1ccc(/C=C(\C#N)c2nc(-c3cccs3)c(NC(C)=O)s2)cc1`: the inhibition is 70.6% (active). For the compound `O=C(CCN1C(=O)/C(=C/c2ccc3c(c2)OCO3)SC1=S)Nc1ccc(C(=O)O)cc1`, the inhibition was 0.4% (inactive). As to `COc1ccc(-c2nnc(-c3ccc(OCC(C)C)cc3)o2)cc1`, the inhibition is 4.6% (inactive). For the compound `CCc1ccc(C(C)NC(=O)c2ccc3c(c2)OCO3)cc1` (stereo unspecified), the inhibition was -12.5% (inactive).

`C/C(=N\NC(=O)c1cc(-c2ccc(C)s2)[nH]n1)c1ccncc1`: the inhibition was -6.8% (inactive). On to `O=C1C(=O)N(CCN2CCOCC2)C(c2cccc(Cl)c2)/C1=C(\O)c1ccc2c(c1)OCCO2` (stereo unspecified), for which the inhibition is -1.2% (inactive).

Regarding `CC(C(=O)NCc1ccco1)n1nc(-c2ccccc2)c2cc(Cl)ccc21` (stereo unspecified), the inhibition was 7.1% (inactive). For `COc1cccc(/C=c2\s/c(=C/C(=O)c3ccc(C)cc3)[nH]c2=O)c1OC`, the inhibition is -9.9% (inactive).

`CCc1c(C)sc(NC(=O)c2ccco2)c1C(=O)N1CCOCC1`: the inhibition was -15.5% (inactive). `CC(C)(C=O)C1=CC(=O)c2ccccc2C1=O`: the inhibition was 78.8% (active). On to `CC(=C\c1ccccc1)/C=C1/SC(=O)N(CCCC(=O)Nc2ccc(C(=O)O)cc2)C1=O`, for which the inhibition was 108% (active). Regarding `O=C(COc1ccc(Cl)cc1Cl)NCCSc1ccc(Cl)cc1`, the inhibition was -14.2% (inactive). As for `CCOc1ccc(NC(=S)N(CCN2CCOCC2)Cc2cc3cc4c(cc3[nH]c2=O)OCCO4)cc1`, the inhibition was 6.4% (inactive). Take `CSc1nc2ccccc2cc1/C=C(\C#N)c1cccc(C)c1`: the inhibition was 55.3% (active).

Take `O=C1C2C3C=CC(C3)C2C(=O)N1CCCCCCN1C(=O)C2C3C=CC(C3)C2C1=O` (stereo unspecified): the inhibition is -2% (inactive). Turning to `N#CC(C#N)=C1C=C2C=C(N3CCOCC3)CCC2CC1` (stereo unspecified), the inhibition was 1.7% (inactive). Turning to `CCOC(=O)C1=C(Cc2ccc(C)cc2)C(=O)c2ccccc2C1=O`, the inhibition is 5% (inactive). Take `Cc1nc(CC(=O)O)c(-c2ccccc2)s1`: the inhibition is -2.4% (inactive). Regarding `COc1ccc(OCC(O)CNC(=O)Nc2ccccc2)cc1` (stereo unspecified), the inhibition is 1.5% (inactive).

As for `COc1ccc(/C=C2\SC(=S)N(CCCC(=O)Nc3ccc(C(=O)O)cc3)C2=O)cc1OC`, the inhibition is 30% (inactive).

Consider `COc1ccc(CC(=O)OCC(=O)NC(=O)NC2CCCCC2)cc1`, for which the inhibition was 6.4% (inactive). Consider `COc1ccc2c(c1)NC(c1cc(Cl)cc(Cl)c1O)c1cccn1-2` (stereo unspecified), for which the inhibition is 12.6% (inactive). `O=C(Nc1ccc(N2CCOCC2)cc1)c1ccc([N+](=O)[O-])cc1`: the inhibition was 14.4% (inactive).

One may read the inhibition as the relative decrease from the control value, in per cent.
